Bioassay records from PubChem.
The list is not random: actives were taken first. Their share in the collection is about 2.4%.
LT uptake inh: blocks cellular internalization of anthrax lethal toxin | Cells, anthrax lethal toxin internalization, FRET ratio (460/530) | Potency, µM (doses to about 40 µM), without a hit: top-dose activity change, negative = inhibition, hits mostly inhibitors | 70,000 compounds, 0.67% hits | AID 912; further: on the % scale 0 is the no-effect control and ±100 the full control effect; nearly all actives have a fitted effect of over 50% in size
Prx2 Sm inh: inhibitors of Schistosoma mansoni peroxiredoxin 2 | 65,000 compounds, 0.07% hits | S. mansoni Prx2 activity coupled to TGR/GSH (TGR is thioredoxin glutathione reductase), NADPH fluorescence loss, qHTS | Potency, µM | AID 448
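Prx2 inhibition was measured as reduced NADPH consumption when electrons flowed from NADPH through TGR and glutathione to Prx2 and H2O2. Plates were read kinetically over 8 min; enzyme reagents were held at 4 deg C during dispensing.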
AmpC inh det: blocks E. coli AmpC beta-lactamase in presence of detergent; P00811; purified AmpC, nitrocefin hydrolysis with detergent; Potency, µM (doses to about 28.7 µM), for inactives: at the highest dose activity change, negative = inhibition; 71,000 compounds, 0.09% hits; AID 584; active means well fitted curve in the direction sought with a large enough effect; inconclusive means small, poorly fitted or top-dose-only effect; further: on the % scale 0 is the no-effect control and ±100 the full control effect
Target sequence (P00811 whole entry, looked up): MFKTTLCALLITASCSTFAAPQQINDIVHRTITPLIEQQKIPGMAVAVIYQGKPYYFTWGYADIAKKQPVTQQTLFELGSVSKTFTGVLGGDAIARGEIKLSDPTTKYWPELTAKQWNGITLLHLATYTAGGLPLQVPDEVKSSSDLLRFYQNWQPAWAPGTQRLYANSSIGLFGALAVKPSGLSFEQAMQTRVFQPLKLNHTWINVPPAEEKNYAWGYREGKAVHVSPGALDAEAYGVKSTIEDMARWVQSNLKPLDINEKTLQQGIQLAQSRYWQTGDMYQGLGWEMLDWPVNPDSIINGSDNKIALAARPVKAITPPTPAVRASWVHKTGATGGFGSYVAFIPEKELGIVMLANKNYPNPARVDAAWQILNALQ
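E. coli AmpC (5.3 nM) in 20 mM phosphate pH 7.0 with 0.01% Triton X-100, preincubated 15 min RT with compound; nitrocefin (2 uL of 800 uM stock) hydrolysis followed by 480 nm absorbance every 20 s over 4 min.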
AmpC inh no det: blocks E. coli AmpC beta-lactamase in absence of detergent; P00811; AmpC nitrocefin hydrolysis, absorbance 480 nm, no detergent; Potency, µM (highest dose often 28.7 µM), inactives show at the highest dose activity change, negative = inhibition; 71,000 compounds, 1.8% hits; further: % of control where 0% means no effect
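AmpC in 20 mM phosphate buffer pH 7.0 was preincubated 15 min at room temperature with compounds. Nitrocefin (800 uM stock) was then added and hydrolysis followed at 480 nm every 20 s for 4 min.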
The depositor's hits bear a star; u = inconclusive; x = no result shown; [ ] = another dose, or the depositor's remark. Unless noted, the call rests on the fitted dose curve. Potency means the concentration at half of the fitted maximal effect.

SMILES	LT uptake inh	Prx2 Sm inh	AmpC inh det	AmpC inh no det
Nc1nc(C(=O)N2CCOCC2)nn1C(=O)c1ccc(Cl)cc1	2.7%	>57	11.9%	3.98µM*[single pt active]
CCOc1ccccc1-n1nnnc1SCC(=O)Nc1cc2oc3ccccc3c2cc1OC	u	>57	-3.2%	6.31µM*
O=C(/C=C\c1ccc(O)cc1)c1ccc(O)cc1O	-10.4%	x	2.1%	-18.3%
Cc1[nH]nc2nc(SCC(=O)NCC3CCCO3)n(-c3ccc(Br)cc3)c(=N)c12 (centres undefined)	-17.8%	>57	-2.0%	135.2%
CN(C)Cc1ccccc1-c1cc(N(C)C)ncn1	0.3%	x	8.9%	-6.6%
O=C(O)[C@@H]1[C@@H]2C[C@H]3c4[nH]c5ccccc5c4CCN3C[C@@H]2CC[C@@H]1O	u	>57	-5.1%	27.0%
CCOC(=O)N1CCN(c2c(NC3CCN(Cc4ccccc4)CC3)c(=O)c2=O)CC1	-9.2%	>57	9.7%	3.98µM*[single pt active]
COc1ccc(-n2c(=O)c(C)nc3cnc(N(C)C)nc32)cc1	10µM*	>57	-0.1%	20.4%
CCOc1ccc(NC(=O)c2nnn(CC(=O)Nc3ccccc3OC)c2N)cc1	-2.3%	>57	4.9%	11.8%
CCN(CC)CCNC(=O)c1ccc(CS(=O)(=O)c2ccc(Br)cc2)o1	-25.6%	>57	8.9%	3.16µM*[single pt active]
COc1ccc(C2CC(c3ccco3)n3ncnc3N2)cc1 (centres undefined)	-9.9%	>57	8.4%	2.51µM*[single pt active]
CC(=O)C1=C(C)NC(SCC(=O)c2cc(Cl)ccc2Cl)=C(C#N)C1c1ccco1 (centres undefined)	10µM*	x	-3.4%	u
CC(C)N(Cc1nc(-c2ccccc2)no1)C(=O)CSc1ccccc1	-28.0%	>57	-1.5%	37.9%
CCC(NC(=O)OC(C)(C)C)C(=O)Oc1ccc2c3c(c(=O)oc2c1)CCC3 (centres undefined)	x	55.4*	-1.8%	43.8%
COc1ccc(NC(=O)N2CCC3(CC2)CCN(C(=O)c2csnn2)CC3)cc1	2.1%	>57	-1.2%	9.4%
COc1ccccc1CN(Cc1cc2c(C)ccc(C)c2[nH]c1=O)Cc1nnnn1Cc1ccco1	15.8µM*	>57	-2.8%	57.8%
CCN(CC)c1ncnc2c1ncn2[C@@H]1O[C@@H](COP(=O)(O)OP(=O)(O)C(Br)(Br)P(=O)(O)O)[C@H](O)[C@@H]1O	3.9%	>57	-3.1%	-2.7%
CN(C)c1nc(N2CCCCC2)nc(N2CCCCC2)n1	-17.9%	>57	14.3%	3.98µM*[single pt active]
CC1=C/C(=C\c2ccc3c(c2)OCO3)C(=O)S1	u	>57	u	12.6µM*
CCOc1ccc(Cn2nnc(C(=O)Nc3cc(C)cc(C)c3)c2N)cc1	u	>57	8.8%	3.98µM*[single pt active]
CCOC(=O)CC1=NS(=O)(=O)c2ccccc2N1	-4.3%	>57	13.7%	0.4%
Cc1ccc(NC(=O)CC2Oc3ccc(C)cc3NC2=O)cc1 (centres undefined)	-6.1%	>57	9.7%	-15.1%
CC(C)=CCc1c2c(c3occ(-c4ccc(O)c(O)c4)c(=O)c3c1O)C=CC(C)(C)O2	u	>57	-2.9%[5.75 µM]	3.98µM*[single pt active]
Cc1cc(C)c(OCC(=O)Nc2ccccc2N2CCOCC2)c(C)c1	u	>57	0.2%	22.0%
COc1ccccc1N1CCN(C(=O)CCCC2=NS(=O)(=O)c3ccccc3N2)CC1	-10.0%	>57	11.9%	3.98µM*[single pt active]
SMILES	LT uptake inh	Prx2 Sm inh	AmpC inh det	AmpC inh no det
COc1ccc(C2CC(=O)N3CN(c4ccc(C)c(Cl)c4)CSC3=C2C#N)cc1OC (centres undefined)	6.31µM*	>57	4.5%	5.9%
Cc1ccc(/C(C#N)=C/c2cccc([N+](=O)[O-])c2)cc1	u	>57	-3.9%[5.75 µM]	-3.7%[5.75 µM]
COc1ccc(NC(=O)N2CCC3(CC2)CCN(C(=O)c2cccn2C)CC3)cc1	9.9%	>57	-0.7%	5.2%
CCCCN(CC)CCNc1c(N2CCN(C(=O)OCC)CC2)c(=O)c1=O	5.3%	>57	-6.1%	-5.9%
O=C(O)CCCCn1cnc2c(=S)nc[nH]c21	-6.4%[8 µM]	>57	4.8%[5.75 µM]	-11.1%[5.75 µM]
N#Cc1ccccc1Cn1c(=O)n(-c2ccc(CC(=O)NCc3ccco3)cc2)c(=O)c2sccc21	u	>57	9.7%	3.98µM*[single pt active]
CC(=O)c1ccc(OCC(O)CN2C(C)CCCC2C)cc1 (centres undefined)	-10.1%	>57	12.1%	3.98µM*[single pt active]
C[C@]12Cc3cn4c(nc3C=C1CC[C@H]1[C@@H]2CC[C@@]2(C)[C@H]1CC[C@@]2(O)C#N)nc1ccccc14	u	>57	1.0%	20.1%
Oc1c(Cl)cc(Cl)cc1Sc1cc(Cl)cc(Cl)c1O	3.16µM*	x	5.5%	u
COc1cccc(Cn2c(=O)c(C)nc3cnc(Nc4ccccc4)nc32)c1	u	>57	-1.2%	20.7%
O=C(Cn1c(=O)n(Cc2ccco2)c(=O)c2ccccc21)Nc1cccc(Cl)c1	2.51µM*	>57	13.4%	2.51µM*[single pt active]
NC(=O)CN1CCN(C(=O)NC2CCCCC2)CC1	-2.1%	>57	16.0%	3.16µM*[single pt active]
CCCCNc1cc(=O)n(C)c(=O)[nH]1	6.1%	>57	11.5%	3.98µM*[single pt active]
CCCn1c(Nc2nc3ccccc3n2C)nc2ccccc21	6.31µM*	>57	-3.9%	-12.8%
O=C(Nc1ccc(Cl)cc1)N(Cc1cccs1)Cc1cccs1	-20.8%	x	1.8%	5.01µM*
COc1ccc(N2CSC3=C(C#N)C(c4cccs4)CC(=O)N3C2)cc1 (centres undefined)	u	>57	-6.2%	-21.7%
Cc1nc2cnc(N(C)C)nc2n(C2CC2)c1=O	1.4%	>57	-3.8%	1.2%
Cc1ccc(-c2noc(CN3CCC(C(N)=O)CC3)n2)cc1	-15.2%	>57	-2.2%	-3.6%
CCOC(=O)CN1C(=O)C(O)=C(C(C)=O)C1c1ccccc1 (centres undefined)	x	>57	-2.1%	1.0%
Oc1ccc(Cl)cc1-c1cc(-c2ccccc2)n[nH]1	u	>57	18.7%	3.98µM*[single pt active]
CCSc1nnc(Cn2c(=O)sc3ccccc32)n1C	-5.8%	>57	13.9%	3.98µM*[single pt active]
Oc1ccc([C@H](O)[C@@H]2CCCCN2)cc1O	5.1%[8 µM]	>57	-3.9%[5.75 µM]	-2.5%[5.75 µM]
C[C@@H](C(=O)Nc1ccc2ccccc2c1)[C@@H]1C[C@@]1(C)[C@@H](NS(=O)(=O)c1ccccc1)c1ccccc1	u	>57	0.8%	-13.7%
Cc1nnc(SCC(=O)Nc2nsc(-c3ccccc3)n2)s1	x	>57	-3.6%	-11.5%
Fc1ccc(C(OCCCc2cnc[nH]2)c2ccc(F)cc2)cc1	u	>57	-5.1%	21.3%
O=C(Nc1ccc2c(c1)OCO2)C1Cc2ccccc2CN1S(=O)(=O)c1cccs1 (centres undefined)	u	>57	-5.6%	10µM*[single pt active]
O=S(=O)(Nc1ccn(-c2ccccc2)n1)c1ccc(Br)cc1	u	x	0.3%	5.01µM*
